The campaign covered roughly 69,000 compounds. About 950 (1.4%) showed an effect of 50% or more. The list comes from a sample in which strong results are over-represented; it also holds similar structures and randomly drawn compounds.
System: Mycobacterium tuberculosis
Experiment: Cornell M. t heat shock assay; note: in the data most compounds retested in dose-response had high values
Format: functional, organism-based
Set-up: dose or concentration left out as unconfirmed

Structure (SMILES) | Percent Effect
Cl.c1csc(-c2noc(C3CNC3)n2)c1 | 3.28%
CNC(=O)c1ccc(S(=O)(=O)NCCc2ccccn2)cc1 | -8.04%
CC[C@]12CN3C[C@](CC)(CN(C1)C3c1[nH]c(=O)[nH]c(=O)c1C)C2=O (some centres undefined) | 72.7%
Cc1nc2[nH]cnc(NCCCN3CCOCC3)c-2n1 | -13.88%
CCC(C)[C@H](N)c1nnc(SCC(=O)Nc2cc(C)ccc2C)o1.Cl (some centres undefined) | -10.79%
CO[C@H]1[C@@H]2CC[C@H]1CN(c1nc(C)nc3ccsc13)C2 | 7.911%
Cc1noc([C@H]2C[C@@H]3CCN(c4nnc(C)s4)C[C@H]3O2)n1.O=C(O)C(F)(F)F | 1.861%
CC(C(N)=O)n1nc(-c2cccs2)cc(N)c1=O (centres undefined) | 10.66%
Cn1cncc1C(=O)N1CCOC2(COCCN(CC3CC3)C2)C1.O=C(O)C(F)(F)F (centres undefined) | 41.2%
COCCn1cncc1CN1CCC(C(C)=O)(c2ccccc2)CC1 | -3.844%
O=S(=O)(CCN1CCCC1Cn1cccn1)c1ccccc1 (centres undefined) | 15.63%
CCN(CCN(C)C)c1nc(CCN)nc2sc(C)c(C)c12 | 91.54%
Cc1ccc(CN(CCCn2ccnc2)Cc2ccccc2O)s1.O=C(O)CC(O)(CC(=O)O)C(=O)O | 35.85%
Cc1nc(CN2CCC23CCN(Cc2ccco2)CC3)cs1 | 77.77%
CCCC(O)CN1CC(C)(C)CN(C(=O)CCc2ccccc2)CC1=O (centres undefined) | 10.24%
O=C(NCCc1cccc(F)c1)C1(n2cnnn2)CCCCC1 | 90.07%
O=C(O)C(F)(F)F.O=C([C@@H]1C[C@@H]2CCN(Cc3ccoc3)C[C@H]2O1)N1CCCC1 | 5.199%
O=C(O)C(F)(F)F.O=C(O)C(F)(F)F.O=C1COC2(CCN(Cc3ccncc3)CC2)CN1c1ccccc1 | -2.605%
Cc1cnn(CC2CN(Cc3nc4ccccc4s3)CCO2)c1 (centres undefined) | -2.009%
O=C(O)C(F)(F)F.O=C(O)C(F)(F)F.O=C(O)C(F)(F)F.c1ccc(NCc2cn3c(n2)CN(Cc2cccnc2)CC3)nc1 | 2.185%
Cc1ccc(C(=O)Nc2nc(C)no2)cc1 | 75.29%
CC(C)c1nc(CN2CCCCC2)cs1 | 0.8394%

Structure (SMILES) | Percent Effect
CNc1cncc(C2CCCN2Cc2ccn(C)n2)n1 (centres undefined) | -19.6%
O=C(NCc1ccccn1)[C@H]1COC[C@H]2CN(Cc3ccoc3)C[C@H]21.O=C(O)C(F)(F)F.O=C(O)C(F)(F)F | 2.625%
Cc1ccsc1C(=O)N1CC[C@@H](N(C)C)[C@@H]1Cc1cnn(C)c1.O=C(O)C(F)(F)F | -5.648%
CCCC(O)CN1CCC(=O)N(CCOC)Cc2ccccc21 (centres undefined) | 30.93%
Cc1nc(NCc2noc(C3CCCO3)n2)c2sccc2n1 (centres undefined) | -5.869%
C=Cc1ccc(CN2C(=O)C3(CCNCC3)Nc3ccccc32)cc1 | 97.35%
Cc1cc(C)n(CC2CCCN2CCS(=O)(=O)c2ccccc2)n1 (centres undefined) | 25.73%
COCC(=O)N1CCCC1c1cccc(Nc2ncc(C)s2)n1 (centres undefined) | 102.5%
CCN1CCC(N2CCC(C(=O)N(C)C)CC2)CC1.O=C(O)C(F)(F)F.O=C(O)C(F)(F)F | 2.155%
Cc1cc(C(=O)Nc2cc(C3CC3)n[nH]2)c2c(C)nn(C)c2n1 | 28.31%
CN1CCC(c2n[nH]c3ncccc23)C1.O=CO (centres undefined) | 50.56%
Cl.FC(F)(F)c1ccc(-c2cnc(C3CCCN3)cn2)cc1 (centres undefined) | -8.787%
Cl.NCC1CCCCN1C(=O)Cc1cccc(Cl)c1 (centres undefined) | -16.31%
CC(C)Cc1nc(CN(C)c2cc(C(C)C)nc3ccnn23)no1 | 23.84%
CCc1noc(CS(=O)(=O)CC=C(C)C)n1 | 29.3%
Cn1cc(-c2ncnc3c2CCN(CC2CCOC2)CC3)cn1.O=C(O)C(F)(F)F (centres undefined) | 17.32%
O=C(O)C(F)(F)F.O=C(O)C(F)(F)F.c1ccc(N2CCC3(COCCN(c4ncccn4)C3)C2)nc1 (centres undefined) | 3.163%
Cc1nnc(SCc2ccccn2)s1 | 4.26%
Cc1nnc(CSc2n[nH]c(-c3ccccn3)n2)o1 | 13.15%
COCc1ccc(CN2CCC(O)(Cn3ccc4ncccc43)CC2)o1.Cl | -9.994%
COc1ccccc1N1CCN(Cc2ncc(C)c(OC)c2C)CC1=O | 18.05%
COC(=O)c1ccc(CN[C@@H]2COC[C@H]2Cc2cc(C)no2)cc1.O=C(O)CC(O)(CC(=O)O)C(=O)O | -21.34%

Structure (SMILES) | Percent Effect
Cn1cc(CN2CCCC23CCN(C(=O)c2ccccc2)CC3)cn1.O=C(O)C(F)(F)F | -27.87%
CC(=O)N1CCN(c2cncc(C3CCNCC3)n2)CC1.Cl | -8.785%
CCc1ccccc1-n1cc(O)c(C(=O)N2CCCCC2)n1 | 56%
COc1cccc([C@H]2CN(C(=O)c3cc(C)on3)C[C@@H]2N)c1 | -0.4367%
Cc1cnn(CC(C)NCc2csc(-c3cccs3)n2)c1 (centres undefined) | 37.01%
COCCC(=O)N1CCOCC2(CCN(Cc3cccs3)C2)C1.O=C(O)C(F)(F)F (centres undefined) | -16.95%
CCS(=O)(=O)NC[C@]12COC[C@H]1CN(Cc1cccc(OC)c1)C2.O=C(O)C(F)(F)F | -11.48%
COc1cc(C(=O)Nc2cn[nH]c2)ccc1C | -19.45%
O=C(Nc1cccc2c1CCCC2)C1CCCN1c1nccs1 (centres undefined) | 50.83%
Cc1ccsc1C(=O)Nc1ccc(N2CCC(O)CC2)c(C#N)c1 | 75.65%
CCc1ncnc2c1CCN(Cc1ccc3c(c1)OCO3)CC2.O=C(O)C(F)(F)F | -11.62%
O=C(O)C(F)(F)F.O=C(O)C(F)(F)F.c1ccc(N2CCC3(COCCN(Cc4cccs4)C3)C2)nc1 (centres undefined) | 0.5206%
Cn1ncc2c1C(COCC1CC1)N(Cc1ccoc1)CC2.O=C(O)C(F)(F)F.O=C(O)C(F)(F)F (centres undefined) | -34.45%
Cc1cc(NC(=O)CN2C(=O)CC(C)(C)c3ccccc32)no1 | 6.008%
CSCC[C@@H](CO)Nc1ccc(-c2nc(-c3ccccc3F)no2)cn1 | -33.46%
COc1ccccc1CN1C[C@@H]2COC[C@]2(COCc2ccncc2)C1.O=C(O)C(F)(F)F.O=C(O)C(F)(F)F | -12.91%
Cc1cc(NC(=O)CCc2ccsc2)n(C)n1 | 89.31%
CCN(CC)CCn1c(=O)oc2ccccc21.Cl | 76.75%
CC1(C)CC(=O)N(CC(=O)Nc2ccon2)c2ccccc21 | 77.91%
Cn1cnc(S(=O)(=O)N2CC3(CCN(Cc4ccncc4)C3)C2)c1.O=C(O)C(F)(F)F.O=C(O)C(F)(F)F.O=C(O)C(F)(F)F | 36.02%
